High-throughput results: PubChem, The Scripps Research Institute Molecular Screening Center
ADAM17 inh = ADAM17 inhibition, QFRET primary screen; inhibition, % at 6.95 µM; recombinant ADAM17, EDANS/DABCYL FRET peptide cleavage; 370,000 tested, 0.83% active;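 active means inhibition above the mean of compounds lying between control limits plus 3 SD, set per campaign, cut at about 8.5% in these data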;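 further: 0% = DMSO-only wells as the low control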
Target sequence (P78536 215-824 limits assumed): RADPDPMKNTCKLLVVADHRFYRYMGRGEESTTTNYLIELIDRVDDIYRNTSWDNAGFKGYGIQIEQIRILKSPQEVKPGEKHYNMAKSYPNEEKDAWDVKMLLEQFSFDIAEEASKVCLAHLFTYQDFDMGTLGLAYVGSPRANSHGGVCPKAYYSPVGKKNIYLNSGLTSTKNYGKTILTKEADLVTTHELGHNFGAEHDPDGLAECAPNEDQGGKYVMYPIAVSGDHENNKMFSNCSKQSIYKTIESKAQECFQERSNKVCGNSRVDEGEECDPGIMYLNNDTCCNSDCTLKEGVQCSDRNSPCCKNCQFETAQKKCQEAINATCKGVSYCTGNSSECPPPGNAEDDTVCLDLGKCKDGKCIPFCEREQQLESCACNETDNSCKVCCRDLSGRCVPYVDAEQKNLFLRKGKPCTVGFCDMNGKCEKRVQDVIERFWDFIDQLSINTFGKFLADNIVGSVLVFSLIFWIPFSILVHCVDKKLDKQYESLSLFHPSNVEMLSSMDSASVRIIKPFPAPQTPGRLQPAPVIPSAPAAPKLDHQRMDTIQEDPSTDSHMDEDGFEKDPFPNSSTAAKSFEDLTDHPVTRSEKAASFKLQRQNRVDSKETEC
PLC-beta3 inh = blocks human PLC-beta3 enzyme activity; AID 720704; 370,000 tested, 0.18% active; Q01970; inhibition, % at 12.2 µM; Purified PLC-beta3, fluorogenic substrate, fluorescence; in the data active means inhibition above about 11%;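 further: 0% = median of compound wells on plate and 100% = full blocker control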
PLCg1 inh = blocks human PLC-gamma1 enzyme activity | P19174 | purified PLC-gamma1, fluorogenic substrate, fluorescence | inhibition, % at 12.2 µM | 370,000 tested, 0.84% active | AID 720700; in the data active means inhibition above about 9.5%
KLK7 zymogen act = proKLK7 (human) activation, primary screen; P49862; purified proKLK7, EDANS-DABCYL substrate fluorescence; 100% is mature enzyme control, 0% vehicle; activation, % at 7 µM; 370,000 tested, 0.9% active; AID 652039;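 active means activation above the mean of all tested compounds plus 3 SD, computed per campaign excluding outliers beyond control limits, cut at about 13% in these data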
ADAM10 inh = ADAM10 inhibition, QFRET primary screen; O14672; recombinant ADAM10, EDANS/DABCYL FRET peptide cleavage, 3 h; inhibition, % at 7 µM; 370,000 tested, 0.62% active;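 active means inhibition above a per-campaign cutoff equal to the mean of compounds falling between control-based bounds plus 3 SD, cut at about 20% in these data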;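 further: 0% = DMSO wells while the 100% control is not disclosed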
sPLA2-III inh = Inhibits HGIII-sPLA2 liposome hydrolysis, primary screen. Q9NZ20. QFRET BODIPY PC-A2 liposome hydrolysis, fluorescence. inhibition, % at 12.2 µM. 370,000 tested, 0.56% active;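 active means inhibition above mean plus 3 SD of compounds lying within the high and low control bounds, cut at about 19% in these data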;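 further: 0% = median of test compound wells and 100% = no enzyme DMSO wells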
proKLK7 act conf = proKLK7 activation, confirmation; shares compounds with KLK7 zymogen act; purified proKLK7, EDANS-DABCYL substrate fluorescence; scaled: vehicle 0, mature enzyme 100; activation, % at 7 µM; 3,200 tested, 68% active; AID 686949;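 active means activation, as change over the incubation, above the mean of all tested compounds plus 3 SD, cut at about 13% in these data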
EDANS-DABCYL int = counter-screen for kallikrein-7 activators: EDANS-DABCYL optical interference | shares compounds with KLK7 zymogen act | EDANS-DABCYL substrate fluorescence interference, no enzyme, 4 h; solvent 0%, active enzyme control 100% | activation, % at 7 µM | 3,200 tested, 80% active | AID 686952;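 active means activation above the all-compound mean plus 3 SD, ignoring values outside control-based bounds, cut at about 4.8% in these data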;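 further: value is the 4 h activation minus the activation read at time zero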
Starred values were filed as active, the others as inactive; i = inactive; nt = no result shown. A selection: hits, their analogues and other compounds. The true share with any hit is near 3.4%.

SMILES	ADAM17 inh	PLC-beta3 inh	PLCg1 inh	KLK7 zymogen act	ADAM10 inh	sPLA2-III inh	proKLK7 act conf	EDANS-DABCYL int
Cc1cc(OC(C)C(=O)NCc2ccccn2)c2c(C)cc(=O)oc2c1 (stereo not drawn)	-135	-252	-167	14*	-425	3	11	12*
CCCCNC(=O)NCC1CCN(Cc2ccc(OC)cc2)CC1	1	1	0	1	1	4	nt	nt
O=c1[nH]c(=O)c2nc(-c3ccc(Cl)cc3)cnc2[nH]1	-366	i	i	57*	i	2	70*	69*
COc1ccc(OC)c(C(c2c(C)[nH][nH]c2=O)c2c(C)[nH][nH]c2=O)c1	-9	-12	-5	13*	-21	-40	20*	20*
CC(=O)c1ccc2noc(-c3cccc(C)c3)c2c1	-27	-100	-66	2	-106	-5	nt	nt
CCc1cc2c(nc1CC)CCCN2S(=O)(=O)c1ccc(F)cc1	0	-1	-4	0	-3	-5	nt	nt
Cc1c(C(=O)NCc2ccc3c(c2)OCCO3)sc(=O)n1Cc1ccc2c(c1)OCO2	2	-3	-3	0	-2	-5	nt	nt
COCCNC(=O)Cc1c(C)c2c(cc(C)c3c(C)coc32)oc1=O	-100	-322	-226	16*	-235	17	-15	-58
CCCCNC(=O)c1cc2c(=O)n3cccc(C)c3nc2n(CCN2CCOCC2)c1=N	i	-341	-294	16*	i	2	6	10*
CCOC(=O)CC(=O)CSc1nc2c(cc1C#N)CCCCC2	-29	-136	-111	29*	-90	0	59*	62*
CSCC[C@H](NC(=O)COc1cc2c(c3oc(=O)c(C)c(C)c13)CCC(C)(C)O2)C(=O)O	i	i	i	57*	i	2	67*	73*
O=C(CN1C(=O)NC2(CCOc3ccccc32)C1=O)c1ccc(F)c(F)c1 (stereo not drawn)	-1	1	0	0	5	-9	nt	nt
COc1cccc2c(=O)ccoc12	-28	-79	-57	2	-72	4	nt	nt
C[C@H](NC(=O)c1cc2c(cn1)[nH]c1ccccc12)C(=O)O	-60	-75	-51	18*	-165	0	9	7.4*
O=C(O)CC(CC(=O)N1CCN(C(=O)c2ccco2)CC1)c1ccccc1 (stereo not drawn)	4	-2	1	1	1	3	nt	nt
COc1ccc(OC)c(/C=N\NC(=O)c2ccc(=O)n(C)c2)c1	-38	-124	-116	16*	-131	2	12	10*
CN1C(=O)c2ccccc2N(C)C1c1cccc(O)c1 (stereo not drawn)	i	i	i	50*	i	1	32*	35*
Cn1c(=O)c2c(ncn2CCC(=O)N/N=C/c2ccncc2)n(C)c1=O	-1	-4	3	0	-1	1	nt	nt
O=C1C(Cl)=C(Nc2ccccc2O)C(=O)N1c1ccccc1	-6	-6	0	1	3	-8	nt	nt
Cc1ccc(OCc2nnc(SC(C)C(=O)O)n2Cc2ccccc2)cc1 (stereo not drawn)	-2	-1	0	0	-1	-7	nt	nt
CCOC(=O)CCc1c(C)c2ccc3c(c2oc1=O)CN(CCCO)CO3	i	i	i	52*	i	-6	71*	75*
C/C(=N\Nc1nc(-c2cc(C)ccc2C)cs1)c1cc2c(ccc3ccccc32)oc1=O	-108	-150	-242	-6	i	-8	nt	nt
CNC(=O)C1CC(=O)N(c2ccc(OCC(=O)Nc3ccc(F)cc3)cc2)C1 (stereo not drawn)	-2	-10	-1	-1	-17	-5	nt	nt
COc1ccc2oc3ccccc3c(=O)c2c1	-352	i	i	25*	i	-2	70*	62*
CCOCCC(=O)Nc1ccc2c(c1)c(=O)n(C)n2-c1ccccc1F	-448	-463	-339	21*	i	-4	21*	22*
SMILES	ADAM17 inh	PLC-beta3 inh	PLCg1 inh	KLK7 zymogen act	ADAM10 inh	sPLA2-III inh	proKLK7 act conf	EDANS-DABCYL int
COc1ccc(OC)c2sc(NC(=O)C3=COCCO3)nc12	-86	-33	-21	56*	-328	-34	8	2
Cc1nn(-c2ccc(F)cc2)c2sc(C(=O)OC3CCOC3=O)cc12 (stereo not drawn)	-47	-78	-61	20*	-281	-2	24*	23*
N#Cc1c(C(F)(F)F)cc(-c2cccc(Cl)c2)[nH]c1=O	i	i	i	20*	i	-20	51*	48*
Cc1ccc(-n2cnc3c(=O)[nH]cnc32)cc1	-3	4	5	0	-12	2	nt	nt
COc1cc2ccc(=O)oc2c(O)c1OCC=C(C)C	-50	-209	-176	148*	-134	2	152*	151*
CC1CN(C(=O)C(C)Sc2nc3ccccc3s2)CC(C)O1 (stereo not drawn)	1	2	0	0	3	5	nt	nt
CCN(CC)C(=O)[C@H]1C[C@H](CC(=O)NCCc2ccccn2)C(=O)N2CCc3c([nH]c4cc(-c5ccco5)ccc34)[C@]12C	-151	i	i	147*	i	-10	64*	79*
Cc1ccc(NC(=O)CSc2ccccc2)cc1S(=O)(=O)N1CCCCC1	7	-1	3	0	12	-29	nt	nt
CC(=O)Nc1ccc(-c2cc(C(=O)O)c3ccc(C)cc3n2)cc1	-283	i	i	17*	i	-6	17*	28*
Cc1nc2[nH]c(=O)c3c(n2n1)NC1=C(C(=O)CC(C)(C)C1)C3c1ccccc1 (stereo not drawn)	-233	i	i	47*	i	-1	8	11*
Cc1cc(=O)oc2cc(OC(=O)CCN3C(=O)c4ccccc4C3=O)ccc12	i	i	i	58*	i	-3	427*	404*
CCCCNC(=O)C1c2cc(OC)c(OC)cc2C(=O)N(C)C1c1ccc(OC)cc1 (stereo not drawn)	-5	2	2	0	-11	3	nt	nt
N#Cc1ccccc1COC(=O)c1cc(S(=O)(=O)N2CCOCC2)ccc1F	-5	0	-1	1	-11	-7	nt	nt
COc1ccc(C(O)c2nc(-c3ccccc3)cs2)cc1 (stereo not drawn)	2	2	0	0	0	-10	nt	nt
c1ccc(-c2c[nH]c3cccc(C4CCCCC4)c23)cc1	-1	-6	-4	0	-6	-31	nt	nt
CCN(CC)CCN1C(=O)c2ccccc2NC1c1cc(OC)c(OC)c(OC)c1 (stereo not drawn)	-452	i	i	99*	i	-6	14*	18*
O=C1CSc2ccc(C(=O)N3CCCC(C(=O)N4CCOCC4)C3)cc2N1 (stereo not drawn)	-2	2	-2	-1	-8	6	nt	nt
